In the library only some 12% were active in any assay of this set; here they are far more common.
HCV inhibitor – qHTS Assay for Inhibitors of Hepatitis C Virus (HCV); Huh7.5.1 HCVcc-Cre infection, luciferase reporter, 44 h; Potency, µM (series often up to 41.8 µM), inactives show at the top dose activity change, negative = inhibition, hits mostly inhibitors; 3.4% of 340,000 active; AID 651820, 2012; also: % is scaled to controls: 0 for no effect and ±100 for the full control effect
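Whole-lifecycle infectious HCVcc-Cre system; cells 1,000/well, compound then virus (~0.5 moi) added 4 h after plating, 44 h culture. Luciferase read 15 sec following 15 min substrate incubation, room temp.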
AMA1 RON2 block – qHTS for Inhibitors of AMA1-RON; Towards Development of Antimalarial Drug Lead: Primary Screen; Plasmodium falciparum AMA1 (3D7) - RON2 peptide interaction; AlphaScreen AMA1-biotinylated RON2 peptide binding; Potency, µM (titrated, usually from 58.2 µM), inactives show at the highest dose activity change, negative = inhibition, most hits filed as inhibitors; 0.2% of 360,000 active; AID 720542, 2013;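 also: 0% = vehicle wells and -100% = peptide control; nearly all actives have a fitted effect of over 45% in size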
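AMA1 (3D7) with his tag at 25 nM final met compounds first, then biotinylated RON2 peptide at 25 nM; detection used donor plus acceptor beads, 10 µg/mL apiece, read by AlphaScreen after 30 min at room temperature.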
NS1 function inh – qHTS Assay for Inhibitors of Influenza NS1 Protein Function; Potency, µM (doses to about 46.1 µM), for inactives: at the top dose activity, positive = more growth; AID 2326, 2010; 0.4% of 270,000 active; calls by dose curve; also: actives are rising curves; nearly all actives have a fitted effect of over 50% in size
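S. cerevisiae expressing influenza A NS1, grown in glucose, washed, then diluted 1:100 into pH 6.0 -URA galactose medium with 23 nl compound. Growth recovery read as OD600; NS1-free strain serves as control.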
Pf growth 96h – Primary qHTS for delayed death inhibitors of the malarial parasite plastid, 96 hour incubation; P. falciparum luciferase reporter growth, 96 h; AID 504834, 2011; 6.9% of 320,000 active; Potency, µM (highest dose often 28.7 µM), for inactives: at the highest dose activity change, negative = inhibition, actives largely listed as inhibitors; also: % is scaled to controls: 0 for no effect and ±100 for the full control effect
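Erythrocytes infected with luciferase-expressing P. falciparum were dispensed at 2% hematocrit and 0.05% parasitemia (final), then incubated with compounds 96 hours at 37 C in 5% CO2. Luminescence after detection reagent addition reported growth.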
Pf growth 48h – Primary qHTS for delayed death inhibitors of the malarial parasite plastid, 48 hour incubation; P. falciparum luciferase growth in erythrocytes, 48 h; Potency, µM (series often up to 28.7 µM), for inactives: at the highest dose activity change, negative = inhibition, actives largely listed as inhibitors; 5.9% of 310,000 active; AID 504832, 2011; also: % is scaled to controls: 0 for no effect and ±100 for the full control effect
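Parasite viability was followed by luminescence of a genomically integrated firefly luciferase. Cultures held 0.1% parasitemia at 2% hematocrit (final), incubated under 5% CO2 at 37 C.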
SARS PLpro yeast – qHTS of Yeast-based Assay for SARS-CoV PLP | S. cerevisiae expressing SARS-CoV PLpro, growth rescue | Potency, µM (titrated, usually from 32.9 µM), for inactives: at the top dose activity, positive = growth rescue, hits mostly activators | 0.19% of 330,000 active | AID 485353, 2010; calls by dose curve; also: 0% is about no effect; nearly all actives have a fitted effect of over 55% in size
The depositor's hits bear a star; [ ] = another dose, or the depositor's remark. Unless noted, calls follow the shape of the dose curve; as a rule, active = well fitted curve in the direction sought with a large enough effect; inconclusive = small, poorly fitted or top-dose-only effect, or another doubt; inactive = no such curve, though single readings can be large; an effect the other way counts as inactive or inconclusive. Potency is read from the fitted curve at half-maximal effect.

CC[C@H]1C(Nc2ccccc2)C[C@@H]2CCN3C(=O)CC[C@H]1[C@H]23 (some centres not stated) was read as HCV inhibitor 29.6% and AMA1 RON2 block -0.7%.
Cc1cccc(NC(=O)C2CCN(C(=O)N3CCOc4ccccc43)CC2)c1C was read as HCV inhibitor -0.3%, AMA1 RON2 block 5.8%, NS1 function inh -4.7%, Pf growth 96h 14.7µM*, Pf growth 48h inconclusive and SARS PLpro yeast 0.2%.
Screening Cc1occc1C(=O)N1CCN(S(=O)(=O)c2ccc(F)cc2)CC1 returned HCV inhibitor 15.4%, AMA1 RON2 block -0.6%, Pf growth 96h 5.6%, Pf growth 48h -23.8% and SARS PLpro yeast -1.4%.
Screening COc1ccccc1/C=C/C(=O)Nc1ccc2c(c1)OCCO2 returned HCV inhibitor -29.6%, AMA1 RON2 block 4.8%, NS1 function inh -49.5%, Pf growth 96h 13.1µM*, Pf growth 48h 326.7% and SARS PLpro yeast -60.1%.
CC1(C)Oc2ccc(C(=O)Nc3ccccc3)cc2N(CC#N)C1=O was read as HCV inhibitor -16.3%, AMA1 RON2 block -10.6%, NS1 function inh -5.3%, Pf growth 96h 2.94µM*, Pf growth 48h -5.3% and SARS PLpro yeast 1.3%.
For COc1ccc(-c2ccc(SCC(=O)Nc3cccc(C(C)=O)c3)nn2)cc1OC the results were HCV inhibitor 8.91µM*, AMA1 RON2 block 6.3%, Pf growth 96h inconclusive, Pf growth 48h inconclusive and SARS PLpro yeast -0.2%.
`CCCC1=Nc2cc(C(=O)N3CCC(C(=O)OCC)CC3)ccc2Sc2ccccc21` gave HCV inhibitor inconclusive, AMA1 RON2 block -19.5%, NS1 function inh -37.3%, Pf growth 96h 9.28µM*, Pf growth 48h 8.28µM* and SARS PLpro yeast -3.7%.
For CCc1noc(C)c1C(=O)Nc1nc(-c2ccc(Cl)cc2Cl)cs1 the results were HCV inhibitor 10µM*, AMA1 RON2 block -8.8%, NS1 function inh 10.6%, Pf growth 96h 46.6%, Pf growth 48h -20.0% and SARS PLpro yeast -5.8%.
O=C(NCC(=O)N1CCC(N2CCCCC2)CC1)C1CCCCC1 was read as HCV inhibitor 11.2%, AMA1 RON2 block -16.5%, NS1 function inh 3.6%, Pf growth 96h 1.17µM*, Pf growth 48h 8.9% and SARS PLpro yeast 3.8%.
Cc1cc2oc(C(=O)Nc3ccc(S(=O)(=O)N4CCCC(C)C4)cc3)cc(=O)c2cc1Cl (configuration not stated) was read as HCV inhibitor 1.2%, AMA1 RON2 block 14.7%[11.6 µM], NS1 function inh 3.1%, Pf growth 96h inconclusive, Pf growth 48h 13.1µM* and SARS PLpro yeast -22.3%.
Screening CC1CN(C(=O)CCNS(=O)(=O)c2ccc(Br)cc2)CC(C)O1 (configuration not stated) returned HCV inhibitor 16.5%, AMA1 RON2 block -0.1%, Pf growth 96h 19.0%, Pf growth 48h 31.6% and SARS PLpro yeast 5.2%.
For Cc1cc(C)n(-c2ccc(C(=O)Nc3cccc([N+](=O)[O-])c3)cc2)n1 the results were HCV inhibitor 11.2µM*, AMA1 RON2 block -3.4%, NS1 function inh -5.7%, Pf growth 96h -26.4%, Pf growth 48h -17.3% and SARS PLpro yeast -0.7%.
For COc1ccc(C(=O)NNC(=S)NC(=O)/C=C/c2cccs2)cc1 the results were HCV inhibitor inconclusive, AMA1 RON2 block 35.7%, NS1 function inh 0.1%, Pf growth 96h 30.8%, Pf growth 48h 191.2% and SARS PLpro yeast -1.5%.
Cc1cc(Cl)c2oc(C(=O)N(C)Cc3ccon3)c(C)c2c1 was read as HCV inhibitor inconclusive, AMA1 RON2 block 16.1%, NS1 function inh -34.0%, Pf growth 96h 0.0%, Pf growth 48h 30.1% and SARS PLpro yeast -27.4%.
For CCC(C(=O)Nc1cccc(C(=O)O)c1C)c1ccccc1 (configuration not stated) the results were HCV inhibitor -0.3%, AMA1 RON2 block -17.8%, NS1 function inh 6.2%, Pf growth 96h 2.5%, Pf growth 48h 14.0% and SARS PLpro yeast 0.7%.
CN(CC(=O)Nc1ccc(Cl)c(Cl)c1)C1CCCCC1 was read as HCV inhibitor -8.6%, AMA1 RON2 block inconclusive, NS1 function inh -5.1%, Pf growth 96h -4.0%, Pf growth 48h 29.6% and SARS PLpro yeast -0.8%.
O=C(CSc1nc2ccc(Cl)cc2[nH]1)NCc1ccco1 was read as HCV inhibitor -9.9%, AMA1 RON2 block 0.0%, NS1 function inh -6.6%, Pf growth 96h inconclusive, Pf growth 48h 18.0% and SARS PLpro yeast -2.6%.
`CC[C@]12C(=O)N(C)C[C@H]([C@@H]3C(=O)N(C)C(=O)[C@@H]31)N2C(=O)c1ccc(Cl)cc1` gave HCV inhibitor 20.1% and AMA1 RON2 block -12.9%.
Screening O=C1NC[C@H](Cc2ccccc2)N(C[C@@H]2CCCN2C[C@H](Cc2ccccc2)N2C[C@H](Cc3ccccc3)N(CC3CCCCC3)C(=O)C2=O)C1=O returned AMA1 RON2 block -17.0%.
Screening CCOc1cc(Cl)c(S(=O)(=O)NCc2cccnc2)cc1Cl returned HCV inhibitor inconclusive, AMA1 RON2 block 14.4%, NS1 function inh 2.4%, Pf growth 96h -16.0%, Pf growth 48h 41.1% and SARS PLpro yeast -0.3%.
For CCc1nnc(NC(=O)[C@@H](NC(=O)c2cc(OC)cc(OC)c2)C(C)C)s1 the results were HCV inhibitor 1.2%, AMA1 RON2 block -0.3%, NS1 function inh 2.0%, Pf growth 96h -15.9%, Pf growth 48h 1.8% and SARS PLpro yeast 0.3%.
`CC(=O)Nc1ccc(CNc2nc3cc(-c4ccc(F)cc4)sc3c(=O)n2C)cc1` gave AMA1 RON2 block 13.4%.
For COc1ccc(CC(=O)OCN2C(=O)c3ccccc3C2=O)cc1 the results were HCV inhibitor 10.9%, AMA1 RON2 block 13.5%, NS1 function inh -4.9%, Pf growth 96h 13.9%, Pf growth 48h 37.1% and SARS PLpro yeast 0.3%.
Screening CCOC(=O)c1c(/N=C/N(C)C)sc(/C=N/Nc2ccccc2)c1-c1ccccc1 returned HCV inhibitor inconclusive, AMA1 RON2 block 3.5%, NS1 function inh 1.9%, Pf growth 96h 10.4µM*, Pf growth 48h 14.7µM* and SARS PLpro yeast 28.3%.
COc1ccc(N(C)S(=O)(=O)c2cccc(C(=O)N3CCN(c4ccccc4)CC3)c2)cc1 was read as HCV inhibitor inconclusive, AMA1 RON2 block inconclusive, Pf growth 96h inconclusive, Pf growth 48h 10.4µM* and SARS PLpro yeast -4.4%.

High-throughput results as filed in PubChem BioAssay.
